Where a structure was tested more than once in an assay, its records may differ in their call. Calls of active or inactive are those of the source. Rule for the calls: active = hit-call score of the fitted dose curve at least 0.9, where 1 is the maximum; inactive = score below 0.9.

The experiment is described as follows: CCTE_Padilla_ZF_144hpf_TERATOSCORE: (Legacy) CCTE's 144 Hour Post-fertilization zebrafish Assay Teratoscore, Padilla Lab (AID 2283679).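 For AC50: zebrafish embryos with chorions exposed by immersion from 6-8 hpf to 5 dpf with daily renewal; teratogenicity score from eye scoring of death hatching and malformations at 144 hpf; higher score means more developmental defects relative to DMSO baseline.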 The method in brief:
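Larvae scored by eye at 144 hpf for death, hatching and malformations after a day in clean Hanks'. Before that, daily-renewed exposure at 80 uM (0.4% DMSO, 26C) from roughly 6-8 hpf through 5 dpf, 4 embryos per chemical.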
In the case of `CC1=C2C[C@H]3[C@@H](CC=C4C[C@@H](O)CC[C@@]43C)[C@@H]2CC[C@]12O[C@@H]1C[C@H](C)CN[C@H]1[C@H]2C`, the AC50 is 0.115 µM (active).

Consider `c1cc2ccc3cccc4ccc(c1)c2c34`, for which the half-maximal activity concentration (AC50) is 13.5 µM (active).

`CCOP(=S)(OCC)SCSC(C)(C)C`: the AC50 was 56.3 µM (active).

Take `O=C(O)C(F)(F)C(F)(F)C(F)(F)C(F)(F)C(F)(F)C(F)(F)C(F)(F)C(F)(F)F`: the half-maximal activity concentration (AC50) was 53.7 µM (active).

In the case of `ClC(Cl)=C(c1ccc(Cl)cc1)c1ccc(Cl)cc1`, the half-maximal activity concentration (AC50) is 8.32 µM (active).

For the compound `Oc1ccc(Cl)cc1Cl`, the AC50 is 56.6 µM (active).

In the case of `CCCN(CCC)N=O`, the result was inactive.

For the compound `C[C@]12CCC(=O)C=C1CC[C@@H]1[C@@H]2CC[C@@]2(C)[C@H]1CC[C@]2(C)O`, the AC50 was 24.4 µM (active).

On to `O=S(=O)(O)C(F)(F)C(F)(F)C(F)(F)C(F)(F)C(F)(F)C(F)(F)F`, for which the AC50 was 123 µM (active).

`ClC1=C(Cl)[C@]2(Cl)[C@@H]3[C@@H](Cl)[C@H]4O[C@H]4[C@@H]3C1(Cl)C2(Cl)Cl`: the half-maximal activity concentration (AC50) was 0.547 µM (active).

As to `CC(C)(O)C(=O)Nc1ccc([N+](=O)[O-])c(C(F)(F)F)c1`, the AC50 was 31.4 µM (active).

On to `Clc1ccc(C(c2ccccc2Cl)C(Cl)(Cl)Cl)cc1` (centres undefined), for which the AC50 is 16.1 µM (active).

For `CCCCCCCCCC[N+](C)(C)CCCCCCCCCC`, the AC50 was 4.53 µM (active).

For the compound `CC(C)(c1ccccc1)c1ccc(O)cc1`, the AC50 was 4.83 µM (active).

For the compound `Nc1ccc(-c2ccc(N)cc2)cc1`, the AC50 was 33 µM (active).

`CCC(C)c1cc([N+](=O)[O-])cc([N+](=O)[O-])c1O` (centres undefined): the AC50 was 0.167 µM (active).

Regarding `c1ccc(-c2ccccc2)cc1`, the AC50 is 4.5 µM (active) and the result was inactive.

For `CO/C=C(/C(=O)OC)c1ccccc1COc1cccc(C(F)(F)F)n1`, the concentration at half-maximal activity (AC50) is 0.168 µM (active).

Consider `ClC1=C(Cl)[C@]2(Cl)[C@@H]3[C@@H]4C[C@@H]([C@H]5O[C@@H]45)[C@@H]3[C@@]1(Cl)C2(Cl)Cl`, for which the concentration at half-maximal activity (AC50) is 0.345 µM (active).

Take `CCCCCCCCOC(=O)c1ccccc1C(=O)OCCCCCCCC`: the compound was classed as inactive.

On to `Cc1cc2c3c(c1)C(c1ccccc1)=N[C@@H](NC(=O)c1ccncc1)C(=O)N3CC2`, for which the AC50 was 54.4 µM (active).

For `CCOC(=O)C(O)(c1ccc(Cl)cc1)c1ccc(Cl)cc1`, the half-maximal activity concentration (AC50) was 1.71 µM (active).

On to `Oc1ccc(C(c2ccc(O)cc2)(C(F)(F)F)C(F)(F)F)cc1`, for which the half-maximal activity concentration (AC50) was 18.1 µM (active).

Source of the values: PubChem BioAssay (EPA / NIEHS).
